Compound activity from PubChem BioAssay.
Compounds with a hit are over-represented: about 3.7% of the library has one in this group of screens.
ELG1 repair inh = blocks ELG1-dependent DNA repair in HEK293T cells | Potency, µM (titrated, usually from 46.1 µM), for the others: at the highest dose activity change, negative = inhibition, usual class: inhibitors | hit rate 2.3% among 330,000 | HEK293T ELG1-luciferase reporter, luminescence, 16 h; DNA damage induced by 5-fluorouridine | AID 504467; further: on the % scale 0 is the no-effect control and ±100 the full control effect; nearly all actives have a fitted effect of over 55% in size
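HEK293T cells expressing luciferase-tagged ELG1 (2,000/well) received 5-Fluorouridine plus compound or DMSO for 16 hr at 37 °C. Luciferase was read by ONE-Glo luminescence after 30 min at room temperature.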
Nrf2 block = Nrf2 pathway inhibition. AID 504444. Potency, µM (doses to about 46 µM), without a hit: at the top dose activity change, negative = inhibition, usual class: inhibitors. A549 ARE-Fluc reporter, luciferase luminescence, 18-24 h. hit rate 2.1% among 360,000; further: on the % scale 0 is the no-effect control and ±100 the full control effect; nearly all actives have a fitted effect of over 60% in size
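A549 ARE_Fluc cells, 5000/well, 5% FBS OPTI-MEM; compounds in dose-response, 18-24 h at 37 °C/5% CO2; CellTiter-Fluor viability read (Ex 405/Em 525), then BugLite luciferase luminescence = Nrf2 activity.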
Nrf2 activator = Nrf2 pathway activation; AREc32 ARE-luciferase reporter (MCF7-derived line), luminescence, 24 h; Potency, µM (top dose mostly 46.1 µM), inactives show at the highest dose activation, most hits filed as activators; hit rate 0.31% among 410,000; further: % of control where 0% means no effect; nearly all actives have a fitted effect of over 65% in size
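Reporter line AREc32 (ARE-Fluc), seeded overnight in OPTI-MEM with 5% FBS; compound pin-transferred, 24 hr at 37 deg C, 5% CO2; luminescent read-out.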
A549 viability = A549 cytotoxicity, counter-screen for Nrf2 inhibitors; A549 ARE-Fluc cells, CellTiter-Fluor viability, 18-24 h; Potency, µM (doses to about 46 µM), inactives show top-dose activity change, negative = cytotoxicity, actives largely listed as inhibitors; hit rate 0.16% among 390,000; further: on the % scale 0 is the no-effect control and ±100 the full control effect
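A549 ARE-Fluc cells in 5% FBS OPTI-MEM, 5000 cells/well, rested 2 h then exposed to compounds in concentration-response for 18-24 h at 37 °C. Viability by CellTiter-Fluor fluorescence (Ex 405/Em 525) after 30 min; luciferase luminescence (BugLite, 15 min, RT) read afterwards.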
An asterisk follows results filed as active; ? = inconclusive; . = not tested or not shown. The call rests on the fitted dose curve; in most records, active means well fitted curve in the direction sought with a large enough effect; inconclusive means small, poorly fitted or top-dose-only effect, or another doubt; inactive means no such curve, though single readings can be large; an effect the other way counts as inactive or inconclusive. Potency means the concentration at half of the fitted maximal effect.

SMILES	ELG1 repair inh	Nrf2 block	Nrf2 activator	A549 viability
O=C(O)CC/C(=N\Nc1ccc(S(=O)(=O)N2CCCC2)cc1[N+](=O)[O-])c1cccs1	21µM*	?	0%	-16%
Nc1[nH]c2cc([N+](=O)[O-])ccc2c1-c1ccccn1	-14%	-24%	3%	13µM*
Cc1nc2nc(NC(=O)CC(C)C)[nH]n2c(=O)c1Cc1ccccc1	.	15%	-1%	-2%
Cc1ccc2onc(CC(=O)N(C)c3ccccc3)c2c1	.	?	1%	-13%
CCO[C@H]1OC(C(=O)N2CCN(Cc3ccccc3)CC2)=C[C@@H](c2ccc(C(F)(F)F)cc2)[C@@H]1CCCO	-16%	29µM*	0%	?
COCCn1c(Br)nc2c1c(=O)n(C)c(=O)n2C	6%	-8%	0%	2%
COc1cc(OC)c(C2=NOC(C(=O)Nc3cc(C)nn3-c3ccccc3)C2)cc1Cl (stereo not drawn)	-13%	?	2%	-7%
O=C(NCc1ccccn1)C1CCN(C(=O)c2cc3sccc3n2Cc2ccc(F)cc2)CC1	21µM*	?	6%	11%
COc1ccc(-c2c(C(C)=O)c(C)nc3sc4c(c23)NC(c2ccccc2)NC4=O)cc1 (stereo not drawn)	-30%	0%	0%	-2%
COc1ccccc1CNC(=O)COC(=O)c1cc(=O)[nH]c2ccccc12	8%	7%	-1%	5%
COc1ccc(-c2nc3cc(NC(=O)Cc4ccc(Cl)cc4)ccc3o2)cc1OC	.	23µM*	0%	?
CCCn1nc(C(=O)Nc2cccc(C(=O)OC)c2)c2ccccc2c1=O	23µM*	-20%	2%	-2%
CC(C)C(=O)OC1=CN(Cc2ccccc2)S(=O)(=O)c2ccccc21	.	9%	0%	10%
NC(=O)c1ccsc1NC(=O)COC(=O)/C=C/c1ccccc1	?	10%	6%	2%
O=C(CSc1nnc(-c2ccccc2)o1)N1CCCCC1	?	?	0%	-6%
O=C(Nc1ccon1)c1nc[nH]c1C(=O)N1CCN(c2ccccc2)CC1	0%	-6%	0%	6%
CCCCCCCC[n+]1cccc2c3ccccc3ccc21	?	?	0%	-7%
CCc1ccc(CNC(=O)CN2C(=O)C3CCCCN3c3ccc(C(=O)N4CCCC4)cc32)cc1 (stereo not drawn)	.	.	0%	4%
COc1ccc(Br)cc1CN(C)C(C)C(=O)Nc1cc([N+](=O)[O-])ccc1OC (stereo not drawn)	?	?	9%	0%
CCOC(=O)C1CCCN(C(=O)c2ccc3nc(-c4ccc(OC)c(OC)c4)c(-c4ccc(OC)c(OC)c4)nc3c2)C1 (stereo not drawn)	1.8µM*	-13%	3%	-9%
C=CC[C@H](CC(=O)NCCO)C(=O)N[C@H](COC(=O)[C@H](CC=C)CC(=O)OC(C)(C)C)Cc1c[nH]c2ccccc12	23µM*	-6%	1%	-1%
CSc1ccc(/C=C(/NC(=O)c2ccc(C)cc2)C(=O)Nc2cccc(C)c2)cc1	16%	-9%	-1%	2%
CCC1CCCCN1CCCNC(=O)c1ccc2c(c1)N(Cc1ccc(Cl)cc1)C(=O)c1ccccc1S2(=O)=O (stereo not drawn)	.	16%	-4%	-10%
CCOc1ccccc1NC(=O)c1cnc(N2CCOCC2)c2ccccc12	.	.	5%	-2%
O=C(NCCc1nc2ccccc2n1CCOc1ccccc1)C1CCCCC1	.	26µM*	.	?
SMILES	ELG1 repair inh	Nrf2 block	Nrf2 activator	A549 viability
COCCCNc1oc(/C=C/c2cc(OC)c(OC)c(OC)c2)nc1C#N	.	-11%	15%	-2%
O=C1CC(Sc2nnc(-c3ccccc3O)o2)C(=O)N1c1ccccc1 (stereo not drawn)	0%	1%	5%	4%
CC(=O)c1ccc(NC(=O)Nc2ccc3c(c2)N(C)C(=O)CS3)cc1	18µM*	?	3%	-6%
CC(C)c1cc(C(=O)NNC(=S)NCc2ccco2)c(O)c(C(C)C)c1	18µM*	?	4%	-1%
Cc1ccc(Sc2ccc([N+](=O)[O-])cc2[N+](=O)[O-])nc1	15%	2%	16µM*	-12%
COc1ccc(CN(C)C(=O)c2cccc(S(=O)(=O)N3CCN(c4ccccc4)CC3)c2)c(OC)c1OC	?	10µM*	2%	-20%
NC(=O)c1c(NC(=O)CN2CCN(S(=O)(=O)c3ccccc3)CC2)sc2c1CCC2	?	18µM*	-1%	?
CCOc1ccc(C(=O)Nc2cc(-c3nc4ccccc4[nH]3)ccc2C)cc1[N+](=O)[O-]	23µM*	.	4%	0%
COc1ccc(Br)cc1CNC(=O)CN1C(=O)C(c2ccccc2)Oc2cccnc21 (stereo not drawn)	-2%	2%	0%	0%
COc1ccc(C)cc1S(=O)(=O)NNc1nc(C)cc(C)n1	1%	-26%	24%	-11%
COc1ccc2oc3cc(Cl)ccc3c(=O)c2c1	.	.	7.9µM*	.
COc1ccc2c(c1)-c1c(ssc1=S)C(C)(C)N2	2.6µM*	?	-1%	-16%
O=S(=O)(NCC(Nc1ccc(Cl)cc1)c1ccccc1)c1ccc(Cl)cc1 (stereo not drawn)	-2%	21µM*	0%	?
COCCn1c(CNC(=O)c2cccc(N(C)C)c2)nc2cccnc21	.	.	4%	-1%
O=C(NCC(c1cccnc1)N1CCc2ccccc21)c1cccc(Br)c1 (stereo not drawn)	.	16µM*	-3%	0%
CC(=O)N1CCc2c(sc3c2c(=O)n(CCc2ccccc2)c(=O)n3Cc2ccccc2C)C1	.	18µM*	0%	-29%
Cc1ccc(C(=O)C2CCN(CC(=O)N3CCN(c4ccc(F)cc4)CC3)CC2)cc1	?	-9%	0%	5%
Cc1ccccc1NC(=O)c1ccc(F)c(S(=O)(=O)N2CCN(c3ccccn3)CC2)c1	23µM*	.	2%	6%
CCCc1c(C(=O)N/N=C/c2cccs2)nnn1-c1nonc1N	12%	15%	8.9µM*	0%
COc1ccc(OC2C(=O)N(Cc3ccc4c(c3)OCO4)C2c2cccs2)cc1 (stereo not drawn)	?	13µM*	2%	-26%
O=C(Nc1ccc(S(=O)(=O)NCCc2ccccc2)cc1)c1ccncc1	13%	21µM*	-1%	-11%
OC[C@@H]1CN(Cc2ccc3c(c2)OCO3)C[C@H](n2cnc3c(NC4CC4)ncnc32)O1	.	.	-1%	.
O=C1c2ccccc2C(=O)c2c(NCc3cccnc3)cccc21	-14%	-9%	0%	-1%
Cn1c(=O)oc2cc(S(=O)(=O)NCCC(=O)NC3CCCc4ccccc43)ccc21 (stereo not drawn)	-2%	.	0%	-4%
O=C(Nc1ccc2nc3n(c(=O)c2c1)CCCCC3)C(=O)N1CCN(c2ccccc2F)CC1	?	?	0%	3%
COc1ccc(-c2cc(NCc3ccc(C)cc3)n3cnnc3n2)cc1	.	?	1%	-1%
CCN1C(=O)/C(=C2/C=Cc3cc(C)ccc3N2CC)N(C)C1=S	-19%	?	0%	23µM*
